Source: PubChem BioAssay (Tox21)
A number with no mark means an inactive call. Results filed as inconclusive are left out. Entries that show only a call come without a potency. Activity calls are given as the source filed them. Unless noted, calls come from the whole dose curve; as a rule, active = well fitted curve in the direction sought with a large enough effect in the repeat runs; inconclusive = weak or mixed curves; inactive = no such curve, though single readings can be large; an effect the other way counts as inactive or inconclusive. Where a SMILES comes first, the peptide text is derived from it.

Legend:
[1] = qHTS assay to identify small molecule antagonists of the TGF-beta/Smad signaling pathway - cell viability counter screen (AID 1346824); note: nearly all actives have a fitted effect of over 50% in size
Summary of the method: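 SBE-bla HEK 293T cells were plated overnight at 37 C, then given compounds in DMSO plus TGF-beta1 (added as 0.25 ng/mL solution) for 5 hr. After the bla read, CellTiter-Glo was added to the same wells and luminescence read after 30 min at room temperature.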

[2] = qHTS assay to identify small molecule agonists of the TGF-beta/Smad signaling pathway - cell viability counter screen (AID 1346829); note: top concentration of the series differs between compounds; nearly all actives have a fitted effect of over 45% in size
Summary of the method: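 CellTiter-Glo luminescence readout; SBE-bla HEK 293T cells, overnight plating, compound 5 hr at 37 C/5% CO2, then bla substrate 2 hr RT, then CellTiter-Glo 30 min RT.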

[3] = qHTS assay to identify small molecule agonists of the TGF-beta/Smad signaling pathway (AID 1346859; active = well fitted activation curve with a large enough effect in the signal ratio in the repeat runs, not every such curve was filed as active; the % refers to the signal ratio; note: series mostly up to about 77 µM)
Summary of the method: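 Each well held 4,000 SBE-bla HEK 293T cells incubated overnight before compound addition; 5 hr later the cleavable FRET substrate went on for 2 hr at room temperature, and fluorescence was read at two emissions.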

[4] = target: Thyrotropin-releasing hormone receptor (Homo sapiens) (UniProt P34981); experiment: qHTS assay to identify small molecule antagonists of the thyrotropin-releasing hormone receptor (TRHR) signaling pathway (AID 1346877; active = well fitted inhibition curve with a large enough effect in the repeat runs, not every such curve was filed as active; note: series mostly up to about 51 µM)
Sequence of Thyrotropin-releasing hormone receptor (Homo sapiens) (P34981 whole entry, looked up): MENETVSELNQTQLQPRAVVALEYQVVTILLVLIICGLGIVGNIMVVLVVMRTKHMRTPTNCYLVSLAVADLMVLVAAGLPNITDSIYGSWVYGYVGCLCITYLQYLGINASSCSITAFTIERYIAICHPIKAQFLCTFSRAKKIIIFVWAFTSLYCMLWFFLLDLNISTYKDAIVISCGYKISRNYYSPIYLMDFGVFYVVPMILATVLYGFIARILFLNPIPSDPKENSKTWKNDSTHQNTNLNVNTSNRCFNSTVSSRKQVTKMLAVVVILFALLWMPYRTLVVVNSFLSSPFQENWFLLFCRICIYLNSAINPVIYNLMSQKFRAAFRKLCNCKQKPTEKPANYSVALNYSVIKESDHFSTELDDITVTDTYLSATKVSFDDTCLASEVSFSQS
Summary of the method: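 HEK293/TRHR cells, 18 h, 37 °C; Ca2+ dye 2 h; cpd 5 min RT; TRH 1 nM final; fluorescence read 3 min, 1 s intervals; 15 concs, triplicate.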

[5] = target: Thyrotropin-releasing hormone receptor (Homo sapiens) (UniProt P34981); experiment: qHTS assay to identify small molecule agonists of the thyrotropin-releasing hormone receptor (TRHR) signaling pathway (AID 1346891; calls by dose curve; note: series mostly up to about 58 µM)
Summary of the method: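 Screening of agonists relied on calcium signalling in HEK293 cells expressing human TRHR: dye loading 2 h at 37 °C preceded compound addition and a 3-min fluorescence time course.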

[6] = Human pregnane X receptor (PXR) small molecule agonists, qHTS cell viability counter screen (AID 1346977); note: nearly all actives have a fitted effect of over 50% in size
Summary of the method: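 Tox21 qHTS format; PXR-Luc HepG2, 2,000/well, charcoal-stripped FBS 5%. Cpd exposure 24hr. Read: CellTiter-Fluor fluorescence, multiplexed with luciferase.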

[7] = Caspase-3/7 induction in HepG2 cells by small molecules, qHTS assay (AID 1346978); note: nearly all actives have a fitted effect of over 15% in size
Summary of the method: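 Wild-type HepG2 cells (2,000/well) were settled 5 h at 37 C, 5% CO2, then exposed to compounds in DMSO for 17 h. Caspase-3/7 activity was read by luminescence 30 min after adding Caspase-Glo 3/7 reagent at room temperature.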

[8] = Caspase-3/7 induction in CHO-K1 cells by small molecules, qHTS cell viability counter screen (AID 1346979); note: nearly all actives have a fitted effect of over 35% in size
Summary of the method: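 CellTiter-Fluor viability check, qHTS format: wild-type CHO-K1, 16hr compound treatment, 1hr reagent incubation, fluorescence read.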

[9] = Caspase-3/7 induction in CHO-K1 cells by small molecules, qHTS assay (AID 1346980); note: nearly all actives have a fitted effect of over 15% in size
Summary of the method: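 Wild-type cells were seeded at 1,500 per well and settled 5 hr at 37 C, 5% CO2, then exposed to DMSO-dissolved compounds for 17 hr. Caspase-Glo 3/7 reagent was added, and luminescence was read after 30min at room temperature.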

[10] = Caspase-3/7 induction in HepG2 cells by small molecules, qHTS cell viability counter screen (AID 1346981); note: series mostly up to about 92 µM; nearly all actives have a fitted effect of over 30% in size
Summary of the method: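 Fluorescence read-out of live-cell protease activity (CellTiter-Fluor) after 1 hr with reagent. This was measured in the same wells as the caspase-3/7 luminescence, on HepG2 cells exposed to DMSO-dissolved compounds for 16 hr at 37 C.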

[11] = target: Nuclear receptor subfamily 1 group I member 2 (Homo sapiens) (UniProt O75469); experiment: Human pregnane X receptor (PXR) small molecule agonists, qHTS assay (AID 1346982); note: nearly all actives have a fitted effect of over 35% in size; note: potency is the fitted concentration of half-maximal effect
Sequence of Nuclear receptor subfamily 1 group I member 2 (Homo sapiens) (O75469 whole entry, looked up): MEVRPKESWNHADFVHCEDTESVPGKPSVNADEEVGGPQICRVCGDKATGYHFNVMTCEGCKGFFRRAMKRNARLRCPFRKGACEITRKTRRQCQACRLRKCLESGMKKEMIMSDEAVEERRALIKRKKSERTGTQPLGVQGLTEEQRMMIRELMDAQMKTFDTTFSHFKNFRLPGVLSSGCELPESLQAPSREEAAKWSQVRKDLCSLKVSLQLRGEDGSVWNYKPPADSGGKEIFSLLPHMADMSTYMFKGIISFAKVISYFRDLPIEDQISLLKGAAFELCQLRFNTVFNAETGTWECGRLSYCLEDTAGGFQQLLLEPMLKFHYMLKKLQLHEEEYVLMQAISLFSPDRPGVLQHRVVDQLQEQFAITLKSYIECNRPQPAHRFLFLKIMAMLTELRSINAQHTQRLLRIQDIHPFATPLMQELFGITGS
Summary of the method: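 HepG2 PXR-Luc reporter line, 5% charcoal-stripped FBS; 5 hr pre-incubation, compound (DMSO) 24 hr at 37 C/5% CO2; ONE-Glo 30 min RT; luminescence read-out.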

[12] = target: Cytochrome P450 2D6 (Homo sapiens) (UniProt P10635); experiment: Cytochrome P450 Family 2 Subfamily D Member 6 (CYP2D6) small molecule antagonists: luciferase reporter qHTS assay (AID 1671196); note: nearly all actives have a fitted effect of over 50% in size; note: potency is the fitted concentration of half-maximal effect
Sequence of Cytochrome P450 2D6 (Homo sapiens) (P10635 whole entry, looked up): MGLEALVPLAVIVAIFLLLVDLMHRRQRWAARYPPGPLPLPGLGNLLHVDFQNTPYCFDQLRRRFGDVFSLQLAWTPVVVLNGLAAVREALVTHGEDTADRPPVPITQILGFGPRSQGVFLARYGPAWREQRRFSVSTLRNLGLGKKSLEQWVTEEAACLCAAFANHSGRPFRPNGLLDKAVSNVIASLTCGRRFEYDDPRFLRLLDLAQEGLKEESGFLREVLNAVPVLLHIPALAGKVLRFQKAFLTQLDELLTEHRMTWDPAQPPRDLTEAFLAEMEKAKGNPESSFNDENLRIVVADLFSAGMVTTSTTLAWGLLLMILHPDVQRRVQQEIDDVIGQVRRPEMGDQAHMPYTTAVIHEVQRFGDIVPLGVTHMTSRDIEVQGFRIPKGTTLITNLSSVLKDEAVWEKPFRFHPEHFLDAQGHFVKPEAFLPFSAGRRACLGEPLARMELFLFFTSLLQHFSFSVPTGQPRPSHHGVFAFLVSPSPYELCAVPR
Summary of the method: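 Luminogenic proluciferin substrate, CYP2D6 enzyme; 10 min RT preincubation with compound, NADPH regeneration system added, 1 h RT. Stop/detection reagent, 20 min RT, luminescence read (RLU). Signal proportional to CYP activity.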

[13] = target: Cytochrome P450 2C19 (Homo sapiens) (UniProt P33261); experiment: Cytochrome P450 Family 2 Subfamily C Member 19 (CYP2C19) small molecule antagonists: luciferase reporter qHTS assay (AID 1671197); note: nearly all actives have a fitted effect of over 65% in size; note: potency is the fitted concentration of half-maximal effect
Sequence of Cytochrome P450 2C19 (Homo sapiens) (P33261 whole entry, looked up): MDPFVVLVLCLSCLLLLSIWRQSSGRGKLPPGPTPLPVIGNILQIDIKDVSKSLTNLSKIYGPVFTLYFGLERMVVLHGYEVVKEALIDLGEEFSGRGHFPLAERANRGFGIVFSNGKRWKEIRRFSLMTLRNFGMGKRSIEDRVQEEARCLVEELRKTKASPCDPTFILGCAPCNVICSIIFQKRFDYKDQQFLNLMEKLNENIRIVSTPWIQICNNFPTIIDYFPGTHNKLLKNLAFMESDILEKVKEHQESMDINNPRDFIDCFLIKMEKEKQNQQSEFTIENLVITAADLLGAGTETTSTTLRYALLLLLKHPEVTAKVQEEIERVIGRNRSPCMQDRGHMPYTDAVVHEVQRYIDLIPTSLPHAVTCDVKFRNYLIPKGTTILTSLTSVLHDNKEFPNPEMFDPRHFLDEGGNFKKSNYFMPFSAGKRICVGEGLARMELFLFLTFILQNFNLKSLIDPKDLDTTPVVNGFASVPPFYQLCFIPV
Summary of the method: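 Enzyme-substrate mix with proluciferin substrate (P450-Glo CYP2C19 system) preincubated with compounds 10 min at room temperature; NADPH regeneration solution added, 37C for 1 h; detection reagent stops reaction, luminescence read after 20 min. Ketoconazole positive control.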

[14] = target: Cytochrome P450 2C9 (Homo sapiens) (UniProt P11712); experiment: Cytochrome P450 Family 2 Subfamily C Member 9 (CYP2C9) small molecule antagonists: luciferase reporter qHTS assay (AID 1671198); note: nearly all actives have a fitted effect of over 50% in size; note: potency is the fitted concentration of half-maximal effect
Sequence of Cytochrome P450 2C9 (Homo sapiens) (P11712 whole entry, looked up): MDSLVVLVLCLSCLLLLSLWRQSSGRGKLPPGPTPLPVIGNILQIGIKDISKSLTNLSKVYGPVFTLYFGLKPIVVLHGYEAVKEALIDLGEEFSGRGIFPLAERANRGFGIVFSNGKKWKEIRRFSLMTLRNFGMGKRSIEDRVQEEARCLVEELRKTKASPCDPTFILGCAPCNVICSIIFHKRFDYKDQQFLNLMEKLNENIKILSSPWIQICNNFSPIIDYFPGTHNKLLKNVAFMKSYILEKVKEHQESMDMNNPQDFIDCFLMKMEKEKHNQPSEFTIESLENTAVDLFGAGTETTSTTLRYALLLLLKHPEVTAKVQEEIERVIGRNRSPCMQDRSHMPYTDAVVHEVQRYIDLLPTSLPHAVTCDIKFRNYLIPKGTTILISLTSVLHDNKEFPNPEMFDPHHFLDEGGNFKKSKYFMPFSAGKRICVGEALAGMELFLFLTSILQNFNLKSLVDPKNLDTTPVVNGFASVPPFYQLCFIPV
Summary of the method: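 CYP2C9 activity was measured with a P450-Glo proluciferin substrate. Enzyme–substrate mix was held with compound for 10 min at room temperature, then NADPH regeneration solution was added for 1 h at 37C. Luciferin product was read as luminescence.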

[15] = target: Voltage-gated inwardly rectifying potassium channel KCNH2 (Homo sapiens) (UniProt Q12809); experiment: Human Ether-a-go-go-Related Gene (hERG) channel small molecule antagonists: fluorescence cell-based qHTS assay (AID 1671200)
Sequence of Voltage-gated inwardly rectifying potassium channel KCNH2 (Homo sapiens) (Q12809 whole entry, looked up): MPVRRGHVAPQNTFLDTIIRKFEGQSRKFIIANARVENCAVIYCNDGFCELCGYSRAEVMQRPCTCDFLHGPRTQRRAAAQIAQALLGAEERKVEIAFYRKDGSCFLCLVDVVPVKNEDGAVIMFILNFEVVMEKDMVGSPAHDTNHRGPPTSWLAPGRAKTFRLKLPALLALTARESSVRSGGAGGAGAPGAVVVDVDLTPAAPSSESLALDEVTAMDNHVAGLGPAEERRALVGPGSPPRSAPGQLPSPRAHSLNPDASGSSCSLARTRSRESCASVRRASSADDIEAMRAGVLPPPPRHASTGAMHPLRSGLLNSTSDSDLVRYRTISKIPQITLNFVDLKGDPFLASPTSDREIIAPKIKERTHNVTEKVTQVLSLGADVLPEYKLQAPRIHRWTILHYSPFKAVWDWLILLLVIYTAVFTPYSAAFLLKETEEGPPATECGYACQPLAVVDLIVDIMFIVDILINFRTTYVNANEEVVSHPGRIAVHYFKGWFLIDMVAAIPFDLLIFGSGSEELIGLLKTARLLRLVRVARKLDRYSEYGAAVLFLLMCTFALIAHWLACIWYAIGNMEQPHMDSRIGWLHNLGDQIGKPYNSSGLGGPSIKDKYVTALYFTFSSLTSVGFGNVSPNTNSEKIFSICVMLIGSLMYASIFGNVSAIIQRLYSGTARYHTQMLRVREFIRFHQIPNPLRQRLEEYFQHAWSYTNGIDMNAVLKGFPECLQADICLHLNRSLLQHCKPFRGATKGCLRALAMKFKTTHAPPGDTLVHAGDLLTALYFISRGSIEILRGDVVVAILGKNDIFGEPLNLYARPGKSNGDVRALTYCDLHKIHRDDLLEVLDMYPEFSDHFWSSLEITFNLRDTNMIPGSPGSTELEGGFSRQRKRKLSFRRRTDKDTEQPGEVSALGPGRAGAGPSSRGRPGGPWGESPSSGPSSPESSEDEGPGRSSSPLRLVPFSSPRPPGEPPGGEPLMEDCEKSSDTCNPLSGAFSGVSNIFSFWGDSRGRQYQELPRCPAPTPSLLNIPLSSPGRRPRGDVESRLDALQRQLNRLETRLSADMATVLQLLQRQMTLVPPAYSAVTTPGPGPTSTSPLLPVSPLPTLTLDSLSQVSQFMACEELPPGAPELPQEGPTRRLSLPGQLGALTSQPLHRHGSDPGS
Summary of the method: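 Kinetic two-minute fluorescence traces, sampled at 1 s, were collected following thallium stimulus of U2OS cells (1000 per well) that had been cultured overnight at 37 C and loaded with FluxOR II.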

[16] = target: Cytochrome P450 3A4 (Homo sapiens) (UniProt P08684); experiment: Cytochrome P450 Family 3 Subfamily A Member 4 (CYP3A4) small molecule antagonists: luciferase reporter qHTS assay (AID 1671201); note: nearly all actives have a fitted effect of over 50% in size; note: potency is the fitted concentration of half-maximal effect
Sequence of Cytochrome P450 3A4 (Homo sapiens) (P08684 whole entry, looked up): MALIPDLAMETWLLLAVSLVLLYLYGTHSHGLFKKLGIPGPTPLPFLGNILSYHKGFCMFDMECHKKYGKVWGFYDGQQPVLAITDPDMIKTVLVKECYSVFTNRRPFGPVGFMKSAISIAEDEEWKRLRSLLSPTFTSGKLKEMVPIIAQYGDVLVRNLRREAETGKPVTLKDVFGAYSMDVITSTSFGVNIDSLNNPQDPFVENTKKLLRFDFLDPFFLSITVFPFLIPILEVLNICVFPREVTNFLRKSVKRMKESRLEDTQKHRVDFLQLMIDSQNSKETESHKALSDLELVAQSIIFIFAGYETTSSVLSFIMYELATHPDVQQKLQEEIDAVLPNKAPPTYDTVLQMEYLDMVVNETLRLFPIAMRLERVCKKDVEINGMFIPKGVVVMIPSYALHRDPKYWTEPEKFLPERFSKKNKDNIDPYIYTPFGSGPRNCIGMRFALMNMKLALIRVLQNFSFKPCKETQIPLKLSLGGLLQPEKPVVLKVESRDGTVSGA
Summary of the method: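 Proluciferin-to-luciferin conversion by CYP3A4, NADPH-regenerated, 1 h RT; luminescence read as RLU. Ketoconazole as control.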

[17] = target: Cytochrome P450 1A2 (Homo sapiens) (UniProt P05177); experiment: Cytochrome P450 Family 1 Subfamily A Member 2 (CYP1A2) small molecule antagonists: luciferase reporter qHTS assay (AID 1671199); note: nearly all actives have a fitted effect of over 50% in size; note: potency is the fitted concentration of half-maximal effect
Sequence of Cytochrome P450 1A2 (Homo sapiens) (P05177 whole entry, looked up): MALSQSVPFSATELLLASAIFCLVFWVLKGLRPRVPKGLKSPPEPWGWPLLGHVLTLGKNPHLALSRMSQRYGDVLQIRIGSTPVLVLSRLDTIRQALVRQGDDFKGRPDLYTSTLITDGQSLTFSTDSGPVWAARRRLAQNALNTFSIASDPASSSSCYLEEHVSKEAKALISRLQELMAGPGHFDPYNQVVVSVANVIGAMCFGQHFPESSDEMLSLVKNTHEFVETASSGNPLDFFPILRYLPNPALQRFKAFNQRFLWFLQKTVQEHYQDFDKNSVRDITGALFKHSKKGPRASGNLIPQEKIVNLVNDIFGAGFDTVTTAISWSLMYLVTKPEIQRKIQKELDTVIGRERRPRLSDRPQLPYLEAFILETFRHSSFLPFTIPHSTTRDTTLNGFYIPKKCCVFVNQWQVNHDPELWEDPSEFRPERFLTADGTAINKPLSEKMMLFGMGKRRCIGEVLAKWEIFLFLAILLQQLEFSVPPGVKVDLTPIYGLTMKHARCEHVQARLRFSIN
Summary of the method: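 Luminescence readout (relative luminescence units) after luciferin detection reagent, 20 min RT. Preceded by 1 h room-temperature CYP1A2 reaction with NADPH regeneration solution following 10 min compound preincubation with enzyme and proluciferin substrate. Furafylline positive control.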

[18] = target: Nuclear receptor subfamily 1 group I member 2 (Rattus norvegicus) (UniProt Q9R1A7); experiment: Rat pregnane X receptor (rPXR) activation by small molecules, qHTS assay (AID 1346983); details: rPXR luciferase reporter cells, One-Glo luminescence, 24 h; stronger effect = higher value; note: nearly all actives have a fitted effect of over 20% in size
Sequence of Nuclear receptor subfamily 1 group I member 2 (Rattus norvegicus) (Q9R1A7 whole entry, looked up): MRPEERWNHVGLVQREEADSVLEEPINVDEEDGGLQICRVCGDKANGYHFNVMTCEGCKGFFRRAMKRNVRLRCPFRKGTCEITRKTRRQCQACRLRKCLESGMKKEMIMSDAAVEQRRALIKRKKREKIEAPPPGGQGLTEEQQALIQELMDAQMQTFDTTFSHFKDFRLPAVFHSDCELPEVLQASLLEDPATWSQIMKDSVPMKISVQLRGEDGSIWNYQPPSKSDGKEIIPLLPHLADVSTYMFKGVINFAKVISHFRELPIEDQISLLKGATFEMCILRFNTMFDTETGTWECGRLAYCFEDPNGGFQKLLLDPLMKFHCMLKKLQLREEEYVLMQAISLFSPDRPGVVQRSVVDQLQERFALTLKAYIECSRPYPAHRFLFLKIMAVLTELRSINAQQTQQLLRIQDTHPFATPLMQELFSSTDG
Summary of the method: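 Cell-based rPXR luciferase reporter assay, 2,000 cells per well, rested 5hr at 37 C before compound addition in DMSO, then 24 hr at 37 C. One-Glo reagent was added and luminescence read after 30 min at room temperature.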

[19] = target: Nuclear receptor subfamily 1 group I member 2 (Homo sapiens) (UniProt O75469); experiment: CYP3A4 induction through human pregnane X receptor (PXR) by small molecules, qHTS assay (AID 1346984); note: nearly all actives have a fitted effect of over 40% in size
Summary of the method: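 HepG2-derived DPX-2 line carrying PXR plus a CYP3A4-promoter luciferase reporter; cells plated 5 hr, compound-exposed 24 hr at 37C. CYP3A4 activity probed with 3uM (final) Luciferin-IPA for 3hr, then luciferase read after One-Glo.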

[20] = target: Nuclear receptor subfamily 1 group I member 2 (Homo sapiens) (UniProt O75469); experiment: Human pregnane X receptor (PXR) activation by small molecules, qHTS assay (AID 1346985); note: nearly all actives have a fitted effect of over 40% in size
Summary of the method: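 DPX-2 cells (HepG2 co-transfected with a PXR response element and a CYP3A4-promoter luciferase construct) were seeded at 2,000 per well, rested 5 hr at 37C, then exposed to DMSO-dissolved compounds for 24 hr. Activation was read as luciferase luminescence.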

Row | Structure (SMILES) | outcome [1] | outcome [2] | outcome [3] | outcome [4] | outcome [5] | outcome [6] | outcome [7] | Potency [8] | outcome [9] | outcome [10] | Potency [11] | Potency [12] | Potency [13] | Potency [14] | Potency [15] | Potency [16] | Potency [17] | max activation [18] | Potency [19] | Potency [20]
1 | OCC1(CO)COCOC1 | inactive | inactive | inactive | inactive | inactive | inactive | inactive | inactive | inactive | inactive | inactive | inactive | inactive | inactive | inactive | inactive |  |  |  | 
2 | Cc1c(C(=O)c2c[nH]n(C)c2=O)ccc(S(C)(=O)=O)c1C1=NOCC1 | inactive | inactive | inactive | inactive | inactive | inactive | inactive | inactive | inactive | inactive | inactive | inactive |  | 12.9 µM (active) | inactive | inactive | 14.5 µM (active) |  |  | 
3 | CCCCOC(=O)C(C)O (centres undefined) | inactive | inactive | inactive | inactive | inactive | inactive | inactive | inactive | inactive | inactive | inactive |  | inactive | inactive |  | inactive | inactive |  |  | 
4 | CN(C)CCCCl | inactive | inactive | inactive | inactive | inactive | inactive | inactive | inactive | inactive | inactive | inactive | inactive | inactive | inactive | inactive | inactive | inactive |  |  | 
5 | CC(Oc1cc(Cl)ccc1Cl)C(=O)O (centres undefined) | inactive | inactive | inactive | inactive | inactive | inactive | inactive | inactive | inactive |  | inactive | inactive | inactive | 71 µM (active) |  |  | inactive |  |  | 
6 | C=CCCCCCCCCC(=O)OCCCC | inactive | inactive | inactive | inactive | inactive | inactive | inactive | inactive | inactive |  | inactive | inactive | 56.4 µM (active) |  | inactive | inactive |  |  |  | 
7 | N#Cc1ccccc1O | inactive | inactive | inactive | inactive | inactive | inactive | inactive | inactive | inactive | inactive | inactive |  |  | inactive | inactive | inactive | inactive |  |  | 
8 | CCCCCCCCCCCCCBr | inactive | inactive | inactive | inactive | inactive | inactive | inactive | inactive |  | inactive | inactive | inactive |  |  | inactive | inactive | 22.4 µM (active) |  |  | 
9 | C=CCSSCCC | inactive | inactive | inactive | inactive | inactive | inactive | inactive | inactive |  | inactive | inactive |  | inactive | inactive | inactive | inactive | inactive |  |  | 
10 | c1ccc(B(c2ccccc2)c2ccccc2)cc1 | inactive | inactive | inactive | inactive | inactive | inactive | inactive | inactive | inactive |  | 30.6 µM (active) | 31.7 µM (active) |  | 31.7 µM (active) | inactive | 35.5 µM (active) | 22.4 µM (active) |  |  | 
11 | CO[C@@]1(NC(=O)Cc2cccs2)C(=O)N2C(C(=O)O)=C(COC(N)=O)CS[C@@H]21 | inactive | inactive | inactive | inactive | inactive | inactive | inactive | inactive |  | inactive | inactive | inactive | inactive |  | inactive | inactive | inactive |  |  | 
12 | CC(=O)c1cc(C)oc1C | inactive | inactive | inactive | inactive | inactive | inactive | inactive | inactive |  | inactive | inactive | inactive | 32.9 µM (active) | inactive | inactive | inactive |  |  |  | 
13 | OC1OCCOC1O (centres undefined) | inactive | inactive | inactive | inactive | inactive | inactive | inactive | inactive | inactive | inactive | inactive |  |  |  | inactive | inactive | 35.6 µM (active) |  |  | 
14 | CN(C)CCOC(=O)C(c1ccccc1)C1(O)CCCC1 (centres undefined) | inactive | inactive | inactive | inactive | inactive | inactive | inactive | inactive |  | inactive | inactive |  |  | inactive |  | inactive |  | 3.01% | inactive | inactive
15 | CNCCS(=O)(=O)O | inactive | inactive | inactive | inactive | inactive | inactive | inactive | inactive | inactive | inactive |  | inactive | inactive | inactive | inactive | inactive | 35.9 µM (active) |  |  | 
16 | CC(=O)N[C@@H](CO)C(=O)N[C@@H](CC(=O)O)C(=O)N[C@@H](CCCCN)C(=O)N1CCC[C@H]1C(=O)O (Ac-SDKP-OH) | inactive | inactive | inactive | inactive | inactive | inactive | inactive | inactive |  | inactive | inactive |  | inactive |  |  | inactive |  |  |  | 
17 | CC(C)CO | inactive | inactive | inactive | inactive | inactive | inactive | inactive | inactive | inactive | inactive | inactive |  |  | inactive |  |  | inactive |  |  | 
18 | CC(=O)O[C@@H]1CC2CCC1(C)C2(C)C (some centres undefined) | inactive | inactive | inactive | inactive | inactive | inactive | inactive | inactive | inactive | inactive |  | inactive | inactive | inactive | inactive | inactive | inactive | -1.62% | inactive | 
